The structures appear in SMILES notation. Screen size: about 63,000 compounds; about 1,100 (1.7%) were called active. The sample as a whole holds a higher share of actives than the screen did. Potency and affinity values are given separately. A number with no mark means an inactive call. Cut-off read from the data, not from the text of the source: active = cytotoxicity above about 50%; inactive = the rest.

This test is described as follows: HPDE-C7 pancreatic duct cell viability loss – fluorescence, HTS (AID 430).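 Note: cells exposed to compound for 48 hours before viability readout; 0% = vehicle and 100% = reference cytotoxic drug.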 The conditions noted are these: HPDE-C7 pancreatic duct cells viability, at 10 µM, active compounds read high.
In the case of `COC(=O)c1ccc(COC(=O)c2ccc(-n3cnnn3)cc2)o1`, the cytotoxicity is -1.9%. Under `CCCN(CC1CC1)C(=O)Nc1ccccc1C` stands -9.7%. As for `CCCSC1=N/C(=C\C=C\c2ccco2)C(=O)S1`, the cytotoxicity is 61.6% (active). For the molecule `CCOC(=O)c1[nH]c(C)c(C(=O)Nc2ccccc2F)c1C`, the cytotoxicity is 43.6%. Consider `Cc1cc(C(=O)NCc2ccccc2)c(=O)[nH]c1C`, for which the cytotoxicity is -2.3%.

Regarding `COCCCn1c2nc3ccccc3nc2c2c(=O)n(Cc3ccccc3Cl)cnc21`, the cytotoxicity is -8.1%. The value for `CC(C)Cn1c(=O)c(C(=O)Nc2ccncc2)c(O)c2ccccc21` was 53.2% (active); that for `Cc1nc(N2CCN(c3ccccc3)CC2)[nH]c(=O)c1Cc1cccc2ccccc12` was 7.5%. `CC(=O)Oc1c(S(=O)(=O)c2ccccc2)c(C)nn1C(C)(C)C`: the cytotoxicity was 13.3%. Turning to `COC(=O)c1ccc(C)c(NC(=O)CN(c2ccc3c(c2)OCO3)S(C)(=O)=O)c1`, the cytotoxicity is -6.6%.

On to `Nc1c(S(=O)(=O)c2cccc(Cl)c2)c2nc3ccccc3nc2n1/N=C/c1ccc(O)c(O)c1`, for which the cytotoxicity was 117% (active). Consider `CCSc1nc(C)c(CC)c(C)c1C(N)=O`, for which the cytotoxicity is 1.9%. `Cc1ccc(-c2cc(-c3cccc(F)c3)n[nH]2)c(O)c1`: the cytotoxicity was 2.1%. As to `COCCCNC(=O)CN(Cc1ccc(Cl)cc1)S(C)(=O)=O`, the cytotoxicity is -2.6%. As for `C=CCNc1nc(-c2cccc(OC)c2O)nc2ccccc12`, the cytotoxicity is -3%. For `O=C(c1ccc(Cn2cc(Cl)cn2)cc1)N1CCN(c2ccccc2)CC1`, the cytotoxicity is 12.3%.

As to `O=C(Nc1nc(-c2cc3ccccc3oc2=O)cs1)c1ccco1`, the cytotoxicity was 85% (active). Consider `O=C(CCCSc1nc(-c2ccco2)cc(C(F)(F)F)n1)NCc1cccs1`, for which the cytotoxicity is -4.3%. With `COc1ccc(-c2nnc(SCC(=O)Nc3cc(C)on3)n2C)cc1OC`, the cytotoxicity was -16.6%. As for `O=C(Nc1nc2ccccc2[nH]1)c1ccc(F)cc1`, the cytotoxicity is -12.8%. For `Cc1cccc2cc(COC(=O)c3ccccn3)c(=O)[nH]c12`, the cytotoxicity is -10.7%. The value for `CCCc1cc(=O)oc2cc(C)cc(OC(=O)c3ccco3)c12` was 11.7%; that for `COc1ccc(NC(=O)c2cc(-c3cc(C)cc(C)c3O)n[nH]2)cc1Cl` was 59.6% (active). Under `Cc1ccc(O)c(-c2cc(C(=O)Nc3ccc(S(=O)(=O)N4CC(C)OC(C)C4)cc3)[nH]n2)c1` (centres undefined) stands -29.9%. On to `O=C(NC1CCCCC1)C(c1ccccc1F)N(Cc1ccco1)C(=O)Cn1nnc2ccccc21` (centres undefined), for which the cytotoxicity is 63.4% (active). For `CC(=O)Nc1nc(C)nc(-c2ccccc2)c1C(C)=O`, the cytotoxicity is -1.8%. Under `CC(=O)N1CCc2cc(S(=O)(=O)NC(CC(C)C)C(=O)Nc3cc(C)ccn3)ccc21` (centres undefined) stands -6.7%; under `Fc1ccc(-c2nnc(-c3ccc(Cl)cc3Cl)o2)cc1`, 1.1%. Under `CCOc1ccc2[nH]c(=O)c(CN(Cc3cccs3)Cc3nnnn3C(C)(C)CC)cc2c1` stands 12.9%. On to `CCOCCOC(=O)COc1ccc(N2C(=O)c3ccccc3C2=O)cc1`, for which the cytotoxicity is -18.5%. Take `NS(=O)(=O)c1ccc(NC=C2C(=O)OC3(CCCCC3)OC2=O)cc1`: the cytotoxicity was 6.2%. The value for `FC(F)(F)c1cc(-c2ccco2)nc(-n2cnc3ccccc32)n1` was 0%; that for `Cc1ccc(Cn2c(=N)c(C(=O)NCc3ccco3)cc3c(=O)n4ccccc4nc32)cc1` was -10.8%. Regarding `COCCOC(=O)c1[nH]c2c(c1C)C(=O)CC(c1ccc(N(C)C)cc1)C2` (centres undefined), the cytotoxicity is -10.9%. As to `Cc1c(C(=O)NCc2cccnc2)oc2ccc(S(=O)(=O)N3CC(C)CC(C)C3)cc12` (centres undefined), the cytotoxicity was 43%. `CC1=Nn2c(nnc2-c2n[nH]c3c2CCC3)SC1`: the cytotoxicity was -3.7%. The value for `Clc1ccc(Cn2ncc3c(NCc4ccco4)ncnc32)c(Cl)c1` was 51.5% (active); that for `CCOC(=O)c1[nH]c(C)c(C(=O)Nc2cccc(Cl)c2C)c1C` was 43.9%. Consider `Cc1ccc(NC(=O)c2ccc(OC(=O)c3ccco3)cc2)cc1`, for which the cytotoxicity is -5.6%.

For the molecule `COc1ccccc1-c1nnc(NC(=O)c2ccc(S(=O)(=O)N(C)Cc3ccccc3)cc2)o1`, the cytotoxicity was 55.9% (active). With `Cc1ccc(CCNC(=O)C2CCCN(c3nc4ccccc4o3)C2)cc1` (centres undefined), the cytotoxicity is -18%. Consider `CCCOC(=O)c1ccc(-c2c(C)noc2-c2ccc(OC)cc2O)o1`, for which the cytotoxicity was -2.8%. In the case of `COc1ccc2nc(NC(=O)Cc3ccc(OC)c(S(=O)(=O)N4CCOCC4)c3)sc2c1`, the cytotoxicity was 13.1%.

For `O=C(CSc1nnc(-c2ccco2)o1)NC(=O)C1COc2ccccc2O1` (centres undefined), the cytotoxicity is -12.2%. The value for `Cn1nnnc1SCC(=O)NCCc1ccc(Cl)cc1` was -8.2%; that for `COC(=O)c1sc(NC(=O)COc2ccccc2OC)nc1C` was -3%; that for `CCOC(=O)c1ccc(NC(=O)CCc2nc(-c3ccccc3)no2)cc1` was -1.1%. Consider `CCn1c(NC2CCCCC2)nc2ccccc21`, for which the cytotoxicity was 7.5%. In the case of `COc1ccc(N2CC(O)=C(c3nc4ccccc4s3)C2=N)cc1`, the cytotoxicity is 5.8%. `Cc1ccc(S(=O)(=O)CCC(=O)OCC(=O)Nc2cc(C)on2)cc1`: the cytotoxicity is -14.2%.

Consider `O=C1c2ccccc2-c2ncnc3cccc1c23`, for which the cytotoxicity is 0.7%.

In the case of `O=C1N=c2ccccc2=C1c1sc(=S)n(CC2CCCO2)c1O` (centres undefined), the cytotoxicity is -0.5%. Turning to `CCc1ccc(NC(=O)CSC2=C(C#N)C(c3ccco3)C3=C(CCCC3=O)N2)cc1` (centres undefined), the cytotoxicity is -0.7%.

For the molecule `O=C(c1cc(-c2ccncc2)nc2ccccc12)N1CCN(c2ccccn2)CC1`, the cytotoxicity is 56.1% (active). `Cc1ccc(C2C(C#N)=C(N)Oc3nc(-c4ccccc4)[nH]c32)o1` (centres undefined): the cytotoxicity is -2.4%. Regarding `COc1ccc(-c2nnc(NC(=O)C(C)C)o2)cc1`, the cytotoxicity was -7.7%. For `CCn1c2ccccc2c2cc(CN3CCN(C(=O)c4ccco4)CC3)ccc21`, the cytotoxicity was -25.2%. For `CCOc1ccccc1-c1nn2c(Cc3ccccc3)nnc2s1`, the cytotoxicity was -4.2%. Take `Cc1ccccc1-c1nc(CS(=O)CC(=O)NCCCN(C)c2ccccc2)c(C)o1` (centres undefined): the cytotoxicity was 10.9%. For `Cc1cccc(N(C(=O)Cn2nnc3ccccc32)C(C(=O)NCc2ccco2)c2ccncc2)c1` (centres undefined), the cytotoxicity is 5.1%.

`COc1ccc(-c2nnc(NC(=O)c3cc(Cl)ccc3Cl)o2)cc1`: the cytotoxicity is 33.1%. In the case of `COC(=O)c1ccc(/C(O)=C(\C#N)c2nc3ccccc3s2)cc1`, the cytotoxicity was 58.4% (active). Turning to `Cc1cc(C(=O)COC(=O)c2ccc3c(c2)OCO3)c(C)n1Cc1cccs1`, the cytotoxicity is -3.8%.

Consider `COc1ccc2nc(Nc3nc(C)c(CCC(C)C)c(=O)[nH]3)nc(C)c2c1`, for which the cytotoxicity was 6.2%.

With `O/N=C(\Cc1cscn1)c1ccc(O)cc1O`, the cytotoxicity was -6.8%. In the case of `CCOC(=O)c1sc(NC(=O)c2cc3c(C)nn(-c4ccccc4)c3s2)nc1C`, the cytotoxicity was 4%. Turning to `c1cn2c(NC3CCCC3)c(-c3ccc(N4CCOCC4)cc3)nc2cn1`, the cytotoxicity is 2.8%.

For `CCN(CC)c1ccc2c(C)c(CN3CCOCC3)c(=O)oc2c1`, the cytotoxicity was 24.1%. On to `O=C(c1ccco1)N1c2ccccc2Sc2ccccc21`, for which the cytotoxicity is 4.4%.

On to `CCCCOc1ccc(C(=O)Nc2ccncc2)cc1`, for which the cytotoxicity was 7.8%. Consider `Cc1c(C(=O)NCCC2=CCCCC2)oc2ccc(S(=O)(=O)N3CCC4(CC3)OCCO4)cc12`, for which the cytotoxicity is 35.3%. On to `CCCCOC(=O)C(C)Nc1n[nH]c(=O)[nH]c1=O` (centres undefined), for which the cytotoxicity was 8.9%. As for `CCN(CC)c1ccc2cc(-c3nc4ccccc4[nH]3)c(=O)oc2c1`, the cytotoxicity is 30.8%. Consider `CC1(C)CC(n2c(NCCO)nc3c(c2=O)C2(CCCC2)Cc2ccccc2-3)CCO1` (centres undefined), for which the cytotoxicity is 56.4% (active). Turning to `O=C(c1cccs1)N1CCN(S(=O)(=O)N2CCOCC2)CC1`, the cytotoxicity is -21.3%.

As to `COC(=O)c1ccc(CSc2nc(N3CCOCC3)c3c(c2C#N)CC(C)(C)OC3)o1`, the cytotoxicity was 16.6%. Take `O=C(O)c1oc2ccc(Br)cc2c1-n1cccc1`: the cytotoxicity was 57.8% (active). Under `O=C(O)c1cc(C(=O)O)c(-c2ccccc2)c(C(=O)O)c1` stands -22.6%; under `COc1cc(OC)cc(-c2nnc(Nc3nc4c(F)cccc4s3)o2)c1`, 8.8%; under `CCn1c(C(=O)NCc2cccnc2)cc2sc(Cl)cc21`, 1.8%. On to `Cc1cc(C)c2[nH]c(=O)c(C(c3nnnn3C3CCCC3)N3CCOCC3)cc2c1` (centres undefined), for which the cytotoxicity is -7.3%. With `C=C(C)COc1ccc(-c2nc(N)ncc2-c2ccc(OC)cc2)c(O)c1`, the cytotoxicity is 70.7% (active).

Turning to `COc1cc(CNc2ccc(C)c(C)c2)cc(OC)c1OC`, the cytotoxicity was 46.9%. Take `CCCCn1c(CCC(=O)O)ccc1-c1cccs1`: the cytotoxicity was -30.1%. `COCCCn1c(=S)[nH]c2ccc(N3CCOCC3)cc2c1=O`: the cytotoxicity was -10.8%.

As for `CCOC(=O)c1[nH]c2c(c1C)C(=O)CC(c1ccc(F)cc1)C2` (centres undefined), the cytotoxicity was 70.4% (active). The value for `Cc1cccc(OCC(=O)Nc2cc(C)ccc2O)c1` was -6%; that for `COc1cccc(C2=CC(c3ccc(N(C)C)cc3)n3nnnc3N2)c1` (centres undefined) was -3%.

Regarding `C=CCNC(=O)c1sc(=S)n(-c2ccc(C(=O)OCC)cc2)c1N`, the cytotoxicity was 2.1%. Regarding `CC1CCN(C(=O)CNC(=O)Cn2ccc3ccccc3c2=O)CC1`, the cytotoxicity was -13.9%. Turning to `O=C(NC1c2ccccc2-c2ccccc21)N1CCOCC1`, the cytotoxicity was 1.5%. In the case of `CCN(CCN(C)C)C(=O)Cn1ncc2c1-c1cc(C)ccc1OC2`, the cytotoxicity is -7.1%.

As to `CCn1c2ccccc2c2nnc(SCCCn3c(=O)[nH]c4ccccc43)nc21`, the cytotoxicity was -2.7%. Turning to `O=S(=O)(c1ccc(F)c(Cl)c1)N1CCCC1`, the cytotoxicity was 11.7%.

These data come from PubChem BioAssay AID430 (Sanford-Burnham Center for Chemical Genomics, 2006).
